About 83,000 compounds went through this panel and 20% of them were active in at least one assay; those are over-represented in the sample as a whole.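 Single-dose data. Exposure time 48 hours. Values below 10 considered active.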 Unmarked numbers belong to inactive results. Activity calls are given as the source filed them.
Columns and labels:
Experiment in all cases: NCI-60 one-dose screen, 48 h (100 = growth as untreated, 0 = no growth, -100 = all killed)
Details in all cases: 10 µM unless noted
HCT-15 colon = test system: HCT-15 colon
HT29 colon = test system: HT29 colon
SNB-75 CNS = test system: SNB-75 CNS
SNB-19 CNS = test system: SNB-19 CNS
U251 CNS = test system: U251 CNS
PC-3 prostate = test system: PC-3 prostate
SK-MEL-5 melanoma = test system: SK-MEL-5 melanoma
UACC-62 melanoma = test system: UACC-62 melanoma
LOX IMVI melanoma = test system: LOX IMVI melanoma
SK-MEL-28 melanoma = test system: SK-MEL-28 melanoma
SK-MEL-2 melanoma = test system: SK-MEL-2 melanoma
EKVX NSCLC = test system: EKVX NSCLC
SN12C renal = test system: SN12C renal
UO-31 renal = test system: UO-31 renal
TK-10 renal = test system: TK-10 renal
ACHN renal = test system: ACHN renal
CAKI-1 renal = test system: CAKI-1 renal
A498 renal = test system: A498 renal
CCRF-CEM leukemia = test system: CCRF-CEM leukemia
MOLT-4 leukemia = test system: MOLT-4 leukemia

Structure (SMILES)	growth (HCT-15 colon)	growth (HT29 colon)	growth (SNB-75 CNS)	growth (SNB-19 CNS)	growth (U251 CNS)	growth (PC-3 prostate)	growth (SK-MEL-5 melanoma)	growth (UACC-62 melanoma)	growth (LOX IMVI melanoma)	growth (SK-MEL-28 melanoma)	growth (SK-MEL-2 melanoma)	growth (EKVX NSCLC)	growth (SN12C renal)	growth (UO-31 renal)	growth (TK-10 renal)	growth (ACHN renal)	growth (CAKI-1 renal)	growth (A498 renal)	growth (CCRF-CEM leukemia)	growth (MOLT-4 leukemia)
Cc1cc(Cl)nc(N(CCNc2ccnc3cc(Cl)ccc23)Cc2ccccn2)n1	48.7%	24.7%	78.6%	62.5%	26.8%	56.9%	41.3%	66.3%	58.4%	62.1%	69.5%	61.4%	52.6%	43.2%	63.3%	44.9%	56.1%	85.8%	7.95% (active)	
O=C1C=CC(=O)N1c1cccc(Cl)c1	101%	85.9%	115%	118%	99.2%	89.2%	106%	105%	102%	108%	116%	108%	126%	104%	68.2%	98.4%	79.4%	94.6%	55.4%	
N#Cc1c(-c2cccc([N+](=O)[O-])c2)nc(SCC(=O)c2ccc(Cl)cc2)[nH]c1=O	103%	105%	72.2%	92.8%	97.3%	100%	106%	93.6%	96%	107%	110%	99.8%	96.9%	80.6%	102%	103%	88.8%	92.3%	2.87% (active)	
COc1ccc2nc(-c3ccc(-c4noc(-c5cc(OC)c(OC)c(OC)c5)n4)cc3)[nH]c2c1	30.2%	20.2%	35.4%	76.8%	25.1%	95.2%	45%	99.8%	67.5%	51.3%	99.2%	91.9%	80.7%	108%	102%	97.9%	96.5%	101%		
CCNc1nc2cc(Nc3ccnc4cc(Cl)ccc34)ccc2o1	40.9%	31.5%	83.7%	84.4%	74.4%	64.3%	48.2%	70.9%	58.5%	80.7%	81.2%	86%	79.3%	70.2%	81.9%	88.2%	71.9%	47%	76.8%	
CC(C)(C)[Si](C)(C)OC1[C@@H](O[Si](C)(C)C(C)(C)C)[C@@H](CNC(=O)NC(=O)CCl)O[C@H]1n1cnc2c(NC(=O)Nc3ccccc3)ncnc21 (some centres undefined)	37.5%	-48.1% (active)	-66.2% (active)	6.83% (active)	-75.6% (active)	-36.2% (active)	-87.7% (active)	-61.5% (active)	-88.1% (active)	-79.5% (active)	42.7%	-40.4% (active)	-50.3% (active)	-75% (active)	105%	-68.6% (active)	37.9%	43.5%	-37.9% (active)	-43.8% (active)
N#CC1C(C#N)C(C(=O)c2ccc(Br)cc2)N2c3ccccc3C=CC12 (centres undefined)	23.7%	37.4%	12%	80.4%	84.6%	76.8%	61.3%	63%	78.7%	95.7%	104%	63.9%	76.1%	48%	106%	89.4%	50.7%	67.7%	84.9%	92.7%
CC(C)N1C(=O)S/C(=C2/SC(=O)N(C(C)C)C2=O)C1=O	95.9%	102%	64.8%	93.3%	96.3%	98.2%	93.9%	91.6%	91.9%	105%	98.7%	85.5%	94.8%	87.7%	89.9%	102%	98.8%	89.5%	38.9%	99.4%
O=C(NO)c1ccc(-n2nc(-c3ccccc3)c3ccccc32)cc1	18.5%	41.7%	12.1%	47.4%	34.4%	46.7%	57.6%	34.5%	24.8%	72.5%	90.9%	42.3%	32.9%	34.6%	31.5%	26.9%	45.6%	58.8%	12.9%	26.9%
COc1cc(/C=C2\COc3ccc(-c4ccccc4)cc3C2=O)cc(OC)c1	61.3%	60.7%	51.8%	98.9%	75.8%	57.9%	86.3%	75.9%	71.9%	97.7%	83.9%	102%	80.5%	77.1%	103%	88.7%	71.6%	95.5%	20.3%	30.7%
CC(=O)Oc1ccc(/C=N/NC(N)=S)nc1	92%	94.6%	8.77% (active)	102%	51.7%	81%	14.6%	59.3%	47.7%	65.7%	79.2%	105%	73.6%	52.7%	108%	13.2%	49.8%	88.6%	39.3%	56%
[O-][n+]1c(Cl)cc(Cl)c2ccccc21	99.8%	122%	101%	102%	92.9%	81.2%	109%	98.9%	97.4%	104%	123%	76.9%	101%	78.5%	125%	99.5%	92.6%	73.2%	87.5%	88.7%
NS(=O)(=O)c1ccc(CCn2c(SCC(=O)c3ccc(Cl)cc3)nc3ccccc3c2=O)cc1	98.2%	102%	90.2%	102%	109%	98.2%	104%	98.9%	96.8%	113%	107%	98.9%	101%	84.5%	97.2%	99.9%	89.7%	99.2%	97.8%	97.6%
O=C(Cn1c(C(=O)c2ccccc2)nc2ccccc21)c1ccc(F)cc1	44.4%	23.3%	48.4%	74.5%	55.1%	78.2%	60.7%	37.1%	61.3%	54%	60.7%	83.2%	77.9%	80.6%	67.7%	95.8%	42.6%	86.5%	57.1%	21.3%
Clc1ccc(-c2ccc(CNCC3CCNCC3)o2)c(-c2ccccc2)c1	-76.3% (active)	-78.6% (active)	-90.8% (active)	-68.1% (active)	-88.8% (active)	-81.8% (active)	-99.1% (active)	-90.8% (active)	-86.7% (active)	-90% (active)	-75.7% (active)	-15% (active)	-75.6% (active)	-95.1% (active)	-85.3% (active)	-96.8% (active)	-85.3% (active)	6.29% (active)	-62.7% (active)	-62.7% (active)
O=C(CCN1CCCC1)c1ccc([N+](=O)[O-])cc1	100%	101%	84%	116%	98.4%	99.8%	101%	105%	102%	104%	111%	97.5%	106%	87.3%	101%	106%	97.3%	92.9%	103%	113%

Reference: PubChem BioAssay (NCI)
